# Laboratory results: publication PMC7862700, “An all-to-all approach to the identification of sequence-specific readers for epigenetic DNA modifications on cytosine”
# Experiments:
# Test in all cases: DAPPL (digital affinity profiling via proximity ligation, sequencing); 10 mM Tris-HCl pH 7.5, 50 mM NaCl, 1 mM DTT, 4% glycerol, room temperature, 30 min; GST-TFs on glutathione beads, 16-mer random dsDNA library, 0.1% formaldehyde crosslink after washing; high values mean tight binding
# FLI1 = molecular target: T1, FLI1 (Homo sapiens, UniProt Q01543 1-452); settings: protein: recombinant; tags: N-terminal GST; dsDNA, one strand shown
# T1 sequence: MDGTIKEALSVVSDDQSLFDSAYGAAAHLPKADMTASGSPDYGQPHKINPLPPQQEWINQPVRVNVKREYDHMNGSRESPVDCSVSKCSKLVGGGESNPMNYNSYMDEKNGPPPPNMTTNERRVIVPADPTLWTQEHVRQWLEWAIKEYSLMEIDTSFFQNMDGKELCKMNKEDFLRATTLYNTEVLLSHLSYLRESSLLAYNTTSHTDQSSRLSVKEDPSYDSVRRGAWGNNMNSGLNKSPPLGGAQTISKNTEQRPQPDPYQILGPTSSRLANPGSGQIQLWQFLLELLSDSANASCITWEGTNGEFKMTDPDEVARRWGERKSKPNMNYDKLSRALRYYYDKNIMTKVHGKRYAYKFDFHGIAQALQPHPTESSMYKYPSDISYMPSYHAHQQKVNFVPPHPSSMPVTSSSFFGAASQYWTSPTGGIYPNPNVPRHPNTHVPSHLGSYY
# How it was run: (§1)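 Each value of binding signal is a hexamer's read frequency for a factor divided by the same hexamer's frequency in the tag-only sample. Barcoded, bead-captured GST fusions of human transcription factors made in yeast were pooled with that sample and incubated with 200 nmole of a random double-stranded 16-mer DNA library in Tris/NaCl/DTT/glycerol buffer at room temperature for 30 min. Washing, 0.1% formaldehyde crosslinking, proximity ligation, PCR and Illumina NextSeq500 sequencing followed.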
# ELK1 = molecular target: T2, ELK1 (Homo sapiens, UniProt P19419 1-428); settings: protein: recombinant; tags: N-terminal GST; dsDNA, one strand shown
# T2 sequence: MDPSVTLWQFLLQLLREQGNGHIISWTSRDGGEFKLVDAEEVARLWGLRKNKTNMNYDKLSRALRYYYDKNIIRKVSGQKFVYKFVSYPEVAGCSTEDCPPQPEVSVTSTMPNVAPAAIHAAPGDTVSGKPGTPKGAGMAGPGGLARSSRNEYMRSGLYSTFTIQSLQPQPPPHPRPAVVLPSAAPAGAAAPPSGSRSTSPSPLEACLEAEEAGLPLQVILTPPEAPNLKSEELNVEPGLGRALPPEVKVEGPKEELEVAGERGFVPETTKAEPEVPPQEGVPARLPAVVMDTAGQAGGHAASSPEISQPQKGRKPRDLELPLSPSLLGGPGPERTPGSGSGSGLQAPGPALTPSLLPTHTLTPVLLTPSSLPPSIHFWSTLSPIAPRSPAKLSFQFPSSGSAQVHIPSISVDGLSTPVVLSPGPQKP
# How it was run: as §1
# GABPA = molecular target: T3, GABPA (Homo sapiens, UniProt Q06546 1-454); settings: protein: recombinant; tags: N-terminal GST; dsDNA, one strand shown
# T3 sequence: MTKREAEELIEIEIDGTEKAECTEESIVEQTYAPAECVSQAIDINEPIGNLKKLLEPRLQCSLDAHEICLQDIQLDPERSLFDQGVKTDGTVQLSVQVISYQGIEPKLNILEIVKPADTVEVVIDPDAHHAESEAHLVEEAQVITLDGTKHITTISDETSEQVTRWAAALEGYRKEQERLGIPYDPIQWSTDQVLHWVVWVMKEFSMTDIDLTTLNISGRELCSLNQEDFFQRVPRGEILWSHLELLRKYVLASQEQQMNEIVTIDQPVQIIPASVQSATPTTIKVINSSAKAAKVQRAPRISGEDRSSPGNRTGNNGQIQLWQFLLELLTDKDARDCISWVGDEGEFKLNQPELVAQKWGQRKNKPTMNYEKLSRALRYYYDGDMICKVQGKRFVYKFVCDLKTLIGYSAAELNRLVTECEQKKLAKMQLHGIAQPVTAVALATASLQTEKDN
# How it was run: as §1
# ERG = molecular target: T4, ERG (Homo sapiens, UniProt P11308 1-479); settings: protein: recombinant; tags: N-terminal GST; dsDNA, one strand shown
# T4 sequence: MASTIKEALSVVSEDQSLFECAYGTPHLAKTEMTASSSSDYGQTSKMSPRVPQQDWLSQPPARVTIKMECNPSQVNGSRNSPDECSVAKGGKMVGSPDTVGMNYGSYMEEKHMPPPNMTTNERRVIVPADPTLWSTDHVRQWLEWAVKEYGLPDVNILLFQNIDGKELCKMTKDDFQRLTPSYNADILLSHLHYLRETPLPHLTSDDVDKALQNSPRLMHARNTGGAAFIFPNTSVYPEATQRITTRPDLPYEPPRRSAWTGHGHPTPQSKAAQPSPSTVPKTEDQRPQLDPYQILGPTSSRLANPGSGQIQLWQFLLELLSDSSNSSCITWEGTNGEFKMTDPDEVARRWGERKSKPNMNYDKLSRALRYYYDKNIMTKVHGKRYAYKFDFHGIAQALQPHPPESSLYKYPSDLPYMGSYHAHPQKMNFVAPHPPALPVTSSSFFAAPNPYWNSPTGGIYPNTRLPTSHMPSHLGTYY
# How it was run: as §1
# ELF1 = ELF1 (Homo sapiens, UniProt P32519 1-619); settings: protein: recombinant; tags: N-terminal GST; dsDNA, one strand shown
# Sequence of ELF1 (P32519 whole entry): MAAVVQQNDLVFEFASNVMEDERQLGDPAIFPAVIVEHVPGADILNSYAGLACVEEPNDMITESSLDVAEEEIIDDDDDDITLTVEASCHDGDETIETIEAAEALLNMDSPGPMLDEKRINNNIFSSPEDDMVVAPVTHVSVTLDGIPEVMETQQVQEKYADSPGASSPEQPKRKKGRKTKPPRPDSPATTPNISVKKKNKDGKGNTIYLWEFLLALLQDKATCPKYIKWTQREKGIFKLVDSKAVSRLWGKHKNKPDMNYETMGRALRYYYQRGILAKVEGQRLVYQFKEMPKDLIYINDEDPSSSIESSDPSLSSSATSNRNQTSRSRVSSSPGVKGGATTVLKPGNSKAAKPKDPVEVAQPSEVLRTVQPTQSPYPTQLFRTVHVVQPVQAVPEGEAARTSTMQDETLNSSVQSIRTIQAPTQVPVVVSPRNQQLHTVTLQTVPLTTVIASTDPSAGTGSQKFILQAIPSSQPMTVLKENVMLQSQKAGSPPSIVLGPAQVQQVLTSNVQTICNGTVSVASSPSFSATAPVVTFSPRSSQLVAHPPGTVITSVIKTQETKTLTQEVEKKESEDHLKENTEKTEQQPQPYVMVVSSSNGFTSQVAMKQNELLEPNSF
# How it was run: as §1
# EHF = molecular target: T5, EHF (Homo sapiens, UniProt Q9NZC4 1-300); settings: protein: recombinant; tags: N-terminal GST; dsDNA, one strand shown
# T5 sequence: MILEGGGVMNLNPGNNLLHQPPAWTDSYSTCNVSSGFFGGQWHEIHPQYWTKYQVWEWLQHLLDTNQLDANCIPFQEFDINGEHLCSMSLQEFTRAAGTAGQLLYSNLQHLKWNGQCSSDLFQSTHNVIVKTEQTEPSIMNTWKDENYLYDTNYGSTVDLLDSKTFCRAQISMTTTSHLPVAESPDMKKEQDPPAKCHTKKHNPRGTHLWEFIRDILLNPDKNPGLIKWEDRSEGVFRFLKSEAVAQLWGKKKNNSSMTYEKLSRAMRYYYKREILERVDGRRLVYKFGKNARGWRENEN
# How it was run: as §1
# SPI1 = SPI1 (Homo sapiens, UniProt P17947 1-270); settings: protein: recombinant; tags: N-terminal GST; dsDNA, one strand shown
# How it was run: as §1
# SPIB = SPIB (Homo sapiens, UniProt Q01892 1-262); settings: protein: recombinant; tags: N-terminal GST; dsDNA, one strand shown
# Sequence of SPIB (Q01892 whole entry): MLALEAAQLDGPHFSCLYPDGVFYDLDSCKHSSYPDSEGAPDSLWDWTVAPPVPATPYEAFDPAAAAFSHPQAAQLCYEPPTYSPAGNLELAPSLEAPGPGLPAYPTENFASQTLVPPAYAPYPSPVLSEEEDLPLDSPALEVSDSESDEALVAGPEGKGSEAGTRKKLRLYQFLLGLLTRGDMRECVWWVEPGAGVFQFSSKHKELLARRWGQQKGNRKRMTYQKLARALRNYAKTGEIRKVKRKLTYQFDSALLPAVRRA
# How it was run: as §1
# ELK3 = molecular target: T6, ELK3 (Homo sapiens, UniProt P41970 1-407); settings: protein: recombinant; tags: N-terminal GST; dsDNA, one strand shown
# T6 sequence: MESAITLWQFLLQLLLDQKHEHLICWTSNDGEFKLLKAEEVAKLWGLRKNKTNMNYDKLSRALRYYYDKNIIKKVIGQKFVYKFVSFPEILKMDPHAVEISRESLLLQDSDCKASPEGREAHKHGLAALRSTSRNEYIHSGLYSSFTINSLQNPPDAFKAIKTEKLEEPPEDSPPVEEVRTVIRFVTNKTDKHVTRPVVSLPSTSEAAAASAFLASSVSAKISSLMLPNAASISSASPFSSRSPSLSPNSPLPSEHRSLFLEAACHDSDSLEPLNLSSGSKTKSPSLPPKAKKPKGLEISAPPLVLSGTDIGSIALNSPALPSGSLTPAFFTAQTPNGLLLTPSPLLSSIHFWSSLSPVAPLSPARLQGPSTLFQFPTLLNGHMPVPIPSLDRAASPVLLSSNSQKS
# How it was run: as §1
# FEV = molecular target: T7, FEV (Homo sapiens, UniProt Q99581 1-238); settings: protein: recombinant; tags: N-terminal GST; dsDNA, one strand shown
# T7 sequence: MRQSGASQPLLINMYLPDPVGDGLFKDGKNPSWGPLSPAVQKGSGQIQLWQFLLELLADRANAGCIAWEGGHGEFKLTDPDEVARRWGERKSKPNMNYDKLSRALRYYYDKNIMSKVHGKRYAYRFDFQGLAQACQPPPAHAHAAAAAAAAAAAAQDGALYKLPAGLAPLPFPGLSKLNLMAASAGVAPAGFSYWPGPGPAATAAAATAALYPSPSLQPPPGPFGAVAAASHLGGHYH
# How it was run: as §1
# ETV5 = ETV5 (Homo sapiens, UniProt P41161 1-510); settings: protein: recombinant; tags: N-terminal GST; dsDNA, one strand shown
# Sequence of ETV5 (P41161 whole entry): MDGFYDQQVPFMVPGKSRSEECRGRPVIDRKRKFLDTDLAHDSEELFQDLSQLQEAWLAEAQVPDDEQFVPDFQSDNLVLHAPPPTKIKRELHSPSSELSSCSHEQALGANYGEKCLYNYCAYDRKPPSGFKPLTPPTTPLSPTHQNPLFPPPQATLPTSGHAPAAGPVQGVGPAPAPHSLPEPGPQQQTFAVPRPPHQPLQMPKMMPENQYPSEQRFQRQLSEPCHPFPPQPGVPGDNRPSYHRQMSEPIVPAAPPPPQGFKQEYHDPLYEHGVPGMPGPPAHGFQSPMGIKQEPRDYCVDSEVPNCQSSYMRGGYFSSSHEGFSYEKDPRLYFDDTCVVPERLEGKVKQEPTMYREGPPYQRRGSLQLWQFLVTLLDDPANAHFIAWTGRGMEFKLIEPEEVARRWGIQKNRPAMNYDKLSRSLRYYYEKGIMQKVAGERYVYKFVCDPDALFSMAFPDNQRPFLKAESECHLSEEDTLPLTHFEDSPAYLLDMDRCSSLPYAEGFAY
# How it was run: as §1
# HSF1 = HSF1 (Homo sapiens, UniProt Q00613 1-529); settings: protein: recombinant; tags: N-terminal GST; chain copies: 3; dsDNA, one strand shown
# Sequence of HSF1 (Q00613 whole entry): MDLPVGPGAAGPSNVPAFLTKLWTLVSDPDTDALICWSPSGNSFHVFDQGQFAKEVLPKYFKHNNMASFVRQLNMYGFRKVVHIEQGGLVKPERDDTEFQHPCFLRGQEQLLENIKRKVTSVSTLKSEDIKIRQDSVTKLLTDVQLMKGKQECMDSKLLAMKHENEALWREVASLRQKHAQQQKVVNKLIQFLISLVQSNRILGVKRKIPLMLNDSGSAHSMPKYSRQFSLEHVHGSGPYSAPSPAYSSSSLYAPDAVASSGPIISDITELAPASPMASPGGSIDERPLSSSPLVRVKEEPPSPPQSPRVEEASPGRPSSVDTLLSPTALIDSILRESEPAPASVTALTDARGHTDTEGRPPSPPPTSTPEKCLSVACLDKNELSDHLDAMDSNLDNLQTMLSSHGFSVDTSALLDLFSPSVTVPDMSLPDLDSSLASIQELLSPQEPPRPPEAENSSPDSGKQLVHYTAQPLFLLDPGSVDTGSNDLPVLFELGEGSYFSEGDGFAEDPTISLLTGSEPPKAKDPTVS
# How it was run: as §1
# SPIC = molecular target: T8, SPIC (Homo sapiens, UniProt Q8N5J4 1-248); settings: protein: recombinant; tags: N-terminal GST; dsDNA, one strand shown
# T8 sequence: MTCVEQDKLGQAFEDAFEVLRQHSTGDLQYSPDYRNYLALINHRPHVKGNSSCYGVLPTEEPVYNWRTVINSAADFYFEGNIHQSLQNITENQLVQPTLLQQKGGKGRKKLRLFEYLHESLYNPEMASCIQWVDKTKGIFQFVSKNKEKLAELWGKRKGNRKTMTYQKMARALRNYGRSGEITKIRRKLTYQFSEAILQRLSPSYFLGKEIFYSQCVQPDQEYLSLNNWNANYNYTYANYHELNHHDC
# How it was run: as §1
# ELF4 = ELF4 (Homo sapiens, UniProt Q99607 1-663); settings: protein: recombinant; tags: N-terminal GST; dsDNA, one strand shown
# Sequence of ELF4 (Q99607 whole entry): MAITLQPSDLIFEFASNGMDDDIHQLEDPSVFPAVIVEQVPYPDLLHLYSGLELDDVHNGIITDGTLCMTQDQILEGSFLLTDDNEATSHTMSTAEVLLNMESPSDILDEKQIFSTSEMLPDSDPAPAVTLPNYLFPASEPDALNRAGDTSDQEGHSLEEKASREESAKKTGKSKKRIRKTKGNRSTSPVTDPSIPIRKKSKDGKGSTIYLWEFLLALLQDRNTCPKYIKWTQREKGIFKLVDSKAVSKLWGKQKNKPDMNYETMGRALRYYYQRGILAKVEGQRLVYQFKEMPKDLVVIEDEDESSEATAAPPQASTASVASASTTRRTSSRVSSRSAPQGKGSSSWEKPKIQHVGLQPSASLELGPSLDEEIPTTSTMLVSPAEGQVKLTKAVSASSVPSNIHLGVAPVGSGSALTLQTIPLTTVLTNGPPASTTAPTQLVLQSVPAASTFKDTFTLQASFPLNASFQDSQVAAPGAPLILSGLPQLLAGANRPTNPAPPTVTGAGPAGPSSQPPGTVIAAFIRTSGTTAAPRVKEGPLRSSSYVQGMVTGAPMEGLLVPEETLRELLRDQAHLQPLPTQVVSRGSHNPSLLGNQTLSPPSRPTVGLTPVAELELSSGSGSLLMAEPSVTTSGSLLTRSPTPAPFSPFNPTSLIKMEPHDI
# How it was run: as §1
# ELK4 = molecular target: T9, ELK4 (Homo sapiens, UniProt P28324-2 1-405); settings: protein: recombinant; tags: N-terminal GST; dsDNA, one strand shown
# T9 sequence: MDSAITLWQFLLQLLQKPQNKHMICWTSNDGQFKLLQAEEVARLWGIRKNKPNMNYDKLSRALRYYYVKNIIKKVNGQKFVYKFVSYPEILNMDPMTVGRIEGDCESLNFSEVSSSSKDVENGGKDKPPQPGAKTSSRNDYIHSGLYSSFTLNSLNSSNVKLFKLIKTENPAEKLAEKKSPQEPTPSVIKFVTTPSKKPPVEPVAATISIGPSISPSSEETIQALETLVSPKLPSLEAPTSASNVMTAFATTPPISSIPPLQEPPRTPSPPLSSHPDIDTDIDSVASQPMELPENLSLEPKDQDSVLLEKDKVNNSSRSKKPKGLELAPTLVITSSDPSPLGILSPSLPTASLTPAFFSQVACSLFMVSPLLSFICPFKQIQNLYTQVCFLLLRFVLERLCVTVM
# How it was run: as §1
# ETV2 = molecular target: T10, ETV2 (Homo sapiens, UniProt O00321 1-342); settings: protein: recombinant; tags: N-terminal GST; dsDNA, one strand shown
# T10 sequence: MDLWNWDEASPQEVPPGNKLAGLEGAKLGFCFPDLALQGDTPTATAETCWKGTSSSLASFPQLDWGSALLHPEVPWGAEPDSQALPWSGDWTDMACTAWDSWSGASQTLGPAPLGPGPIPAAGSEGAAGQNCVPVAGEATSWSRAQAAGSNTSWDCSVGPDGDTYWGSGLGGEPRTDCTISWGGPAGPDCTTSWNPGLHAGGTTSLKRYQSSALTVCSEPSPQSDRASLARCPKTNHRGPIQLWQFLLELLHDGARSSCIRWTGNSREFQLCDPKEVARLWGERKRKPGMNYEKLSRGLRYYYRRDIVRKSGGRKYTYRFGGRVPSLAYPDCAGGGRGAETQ
# How it was run: as §1
# ELF3 = molecular target: T11, ELF3 (Homo sapiens, UniProt P78545 1-371); settings: protein: recombinant; tags: N-terminal GST; dsDNA, one strand shown
# T11 sequence: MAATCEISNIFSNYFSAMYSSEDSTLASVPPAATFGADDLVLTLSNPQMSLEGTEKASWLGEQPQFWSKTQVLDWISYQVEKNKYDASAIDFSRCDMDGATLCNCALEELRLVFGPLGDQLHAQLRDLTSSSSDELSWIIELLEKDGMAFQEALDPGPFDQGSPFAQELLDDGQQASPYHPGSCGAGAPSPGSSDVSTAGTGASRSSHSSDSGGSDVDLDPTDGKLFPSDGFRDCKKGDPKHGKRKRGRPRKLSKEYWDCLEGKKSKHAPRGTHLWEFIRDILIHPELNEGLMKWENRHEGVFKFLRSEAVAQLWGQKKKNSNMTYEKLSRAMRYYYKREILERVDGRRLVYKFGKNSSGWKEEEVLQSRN
# How it was run: as §1
# CRX = CRX (Homo sapiens, UniProt O43186 1-299); settings: protein: recombinant; tags: N-terminal GST; dsDNA, one strand shown
# Sequence of CRX (O43186 whole entry): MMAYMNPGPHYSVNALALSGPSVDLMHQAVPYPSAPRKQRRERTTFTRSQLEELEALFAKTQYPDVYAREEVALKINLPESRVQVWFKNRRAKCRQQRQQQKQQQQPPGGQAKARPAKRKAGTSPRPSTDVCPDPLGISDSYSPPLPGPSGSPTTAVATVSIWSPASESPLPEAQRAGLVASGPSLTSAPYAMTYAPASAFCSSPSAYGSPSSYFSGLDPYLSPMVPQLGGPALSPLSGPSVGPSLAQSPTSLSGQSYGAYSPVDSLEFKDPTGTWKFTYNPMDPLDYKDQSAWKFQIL
# How it was run: as §1
# ETV1 = ETV1 (Homo sapiens, UniProt P50549 1-477); settings: protein: recombinant; tags: N-terminal GST; dsDNA, one strand shown
# Sequence of ETV1 (P50549 whole entry): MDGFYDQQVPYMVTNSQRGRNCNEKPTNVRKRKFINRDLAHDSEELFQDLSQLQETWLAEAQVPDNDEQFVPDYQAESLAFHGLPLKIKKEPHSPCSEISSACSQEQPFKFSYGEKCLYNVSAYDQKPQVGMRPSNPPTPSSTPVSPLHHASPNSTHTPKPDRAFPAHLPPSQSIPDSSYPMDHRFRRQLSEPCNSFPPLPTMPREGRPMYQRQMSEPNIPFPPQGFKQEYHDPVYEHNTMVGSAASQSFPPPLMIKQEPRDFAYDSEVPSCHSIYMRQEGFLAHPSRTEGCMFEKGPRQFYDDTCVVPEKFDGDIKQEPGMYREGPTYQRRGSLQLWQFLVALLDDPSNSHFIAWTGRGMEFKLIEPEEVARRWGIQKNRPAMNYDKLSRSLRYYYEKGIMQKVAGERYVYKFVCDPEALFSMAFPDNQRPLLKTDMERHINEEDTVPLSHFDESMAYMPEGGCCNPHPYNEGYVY
# How it was run: as §1
sequence,measurement,setting,value
GTTCGA,binding signal,FLI1,"1.13 fold enrichment (6-mer frequency, TF over GST control)"
same,binding signal,ELK1,"1.12 fold enrichment (6-mer frequency, TF over GST control)"
same,binding signal,GABPA,"1.17 fold enrichment (6-mer frequency, TF over GST control)"
same,binding signal,ERG,"1.07 fold enrichment (6-mer frequency, TF over GST control)"
same,binding signal,ELF1,"1.08 fold enrichment (6-mer frequency, TF over GST control)"
same,binding signal,EHF,"1.14 fold enrichment (6-mer frequency, TF over GST control)"
same,binding signal,SPI1,"1.04 fold enrichment (6-mer frequency, TF over GST control)"
same,binding signal,SPIB,"1.05 fold enrichment (6-mer frequency, TF over GST control)"
same,binding signal,ELK3,"1.15 fold enrichment (6-mer frequency, TF over GST control)"
same,binding signal,FEV,"1.02 fold enrichment (6-mer frequency, TF over GST control)"
same,binding signal,ETV5,"1.07 fold enrichment (6-mer frequency, TF over GST control)"
same,binding signal,HSF1,"1.9 fold enrichment (6-mer frequency, TF over GST control)"
same,binding signal,SPIC,"1.15 fold enrichment (6-mer frequency, TF over GST control)"
same,binding signal,ELF4,"1.12 fold enrichment (6-mer frequency, TF over GST control)"
same,binding signal,ELK4,"1.07 fold enrichment (6-mer frequency, TF over GST control)"
same,binding signal,ETV2,"1 fold enrichment (6-mer frequency, TF over GST control)"
same,binding signal,ELF3,"1.13 fold enrichment (6-mer frequency, TF over GST control)"
same,binding signal,CRX,"1.11 fold enrichment (6-mer frequency, TF over GST control)"
same,binding signal,ETV1,"1.08 fold enrichment (6-mer frequency, TF over GST control)"
